Results on 27 compounds are retold here after PubChem BioAssay (Tox21).

Experiment [1] is described as follows: qHTS assay to identify small molecule antagonists of the estrogen receptor alpha (ER-alpha) signaling pathway using the BG1 cell line in the presence of 0.1 nM 17-beta-estradiol - cell viability counter screen (AID 1259241). Further: nearly all actives have a fitted effect of over 40% in size. The gist of the method: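 VM7Luc4E2 cells (endogenous ER-alpha, 4×ERE-luciferase), hormone-starved 5 days in charcoal-stripped FBS, were treated with compounds plus 0.1 nM 17beta-estradiol for 22 hr at 37C; viability read in same wells as CellTiter-Fluor live-cell protease fluorescence.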
(In general: qHTS replaces the single test concentration by a dilution series.)

A short description of experiment [2]: qHTS assay to identify small molecule antagonists of the androgen receptor (AR) signaling pathway using the MDA cell line in the presence of 0.5 nM R1881 - cell viability counter screen (AID 1259242). Further: nearly all actives have a fitted effect of over 45% in size. The gist of the method:
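Viability of MDA-kb2 cells was multiplexed with the luciferase AR readout; after 16 hr with compounds and R1881 at 0.5 nM final, CellTiter-Fluor fluorescence was recorded.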

A short description of experiment [3]: qHTS assay to identify small molecule phospholipidosis (PLD) inducers (AID 1259344; active means well fitted curve in the direction sought with a large enough effect; an effect the other way counts as inactive or inconclusive; further: potency means the concentration at half of the fitted maximal effect). In outline: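 Fluorescent phospholipid staining (LipidTOX Red) measured by automated microscopy in fixed HepG2 cells after 24 h treatment; nuclei counterstained with Hoechst 33342; amiodarone as reference inducer.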
Experiment [4] is described as follows: qHTS assay to identify small molecule HDAC inhibitors (AID 1259364).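 Further: wild-type HCT-116 cells with endogenous class I/II HDAC activity; top concentration of the series differs between compounds; nearly all actives have a fitted effect of over 45% in size.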 The gist of the method:
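Read-out: luminescence of HDAC-Glo I/II reagent, 30 min RT, reflecting class I/II deacetylase activity in whole HCT-116 cells pre-exposed 2 h to DMSO-dissolved compounds.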

A short description of experiment [5]: qHTS assay to identify small molecule HDAC inhibitors - cell viability counter screen (AID 1259365). Further: series mostly up to about 92 µM; nearly all actives have a fitted effect of over 50% in size. In outline:
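Wild-type HCT-116 cells were seeded at 1,500 per well, incubated overnight at 37 C, then exposed to compounds in DMSO for 2hr. Viability was read by CellTiter-Glo luminescence after 30min at room temperature.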

Experiment [6] can be described thus: qHTS assay to identify small molecule agonists of the sonic hedgehog signaling (Shh) pathway - cell viability counter screen (AID 1259366). Further: nearly all actives have a fitted effect of over 50% in size. Further: potency means the concentration at half of the fitted maximal effect. In outline:
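NIH/3T3-derived 3T3 Gli1-Luc cells (stable Gli1-responsive firefly luciferase reporter) were seeded, rested 4 hr at 37 C/5% CO2, then exposed to compounds in DMSO for 24 hr; viability was read by CellTiter-Fluor fluorescence in the same wells.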

A short description of experiment [7]: qHTS assay to identify small molecule antagonists of the sonic hedgehog signaling (Shh) pathway - cell viability counter screen (AID 1259367). Further: nearly all actives have a fitted effect of over 55% in size. Further: potency means the concentration at half of the fitted maximal effect. The gist of the method: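 Using CellTiter-Fluor, viability of Gli1-Luc reporter 3T3 cells is read by fluorescence in the wells used for the Shh luciferase assay. Treatment lasts 23 hr with conditioned medium, then reagent 1 hr at 37C.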

Experiment [8] can be described thus: qHTS assay to identify small molecule agonists of the sonic hedgehog signaling (Shh) pathway (AID 1259368; calls by dose curve; further: series mostly up to about 92 µM; nearly all actives have a fitted effect of over 15% in size). In outline: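 A Gli1 transcriptional response element controlled firefly luciferase in 3T3Gli1-Luc cells. Compounds and a positive control were added 4 hr after plating, and cells were incubated a further 24 hr at 37 C before luminescence detection.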

A number with no mark means an inactive call. Results filed as inconclusive are left out. Active and inactive are the calls of the source. Unless noted, the call rests on the fitted dose curve; in most records, active means well fitted curve in the direction sought with a large enough effect in the repeat runs; inconclusive means weak or mixed curves; inactive means no such curve, though single readings can be large; an effect the other way counts as inactive or inconclusive.
On the % scale 0 is the no-effect control and ±100 the full control effect.

`Cn1cc(C2=C(c3cn(C4CCN(Cc5ccccn5)CC4)c4ccccc34)C(=O)NC2=O)c2ccccc21`: the Potency entry in experiment [1], in experiment [2], in experiment [4], in experiment [5], in experiment [6] and in experiment [7] was “inactive” each time. The Potency entry in experiment [8] is “inactive”. For the same compound, the Potency in experiment [3] was 1.78 µM (active).

Consider `COc1cc(N)c(Cl)cc1C(=O)NC1CN2CCC1CC2` (stereo not given), for which the Potency result in experiment [1], in experiment [2], in experiment [3], in experiment [4], in experiment [5] and in experiment [6] was “inactive” each time. In addition, the Potency result in experiment [7] and in experiment [8] was “inactive” throughout.

As for `c1ccc2c(c1)OCC(C1=NCCN1)O2` (stereo not given), the Potency entry in experiment [1], in experiment [2], in experiment [3], in experiment [5] and in experiment [8] was “inactive” in each case. For the same compound, the Potency in experiment [7] is 2.11 µM (active).

Take `Oc1ccc2ccc3cccc4ccc1c2c34`: the Potency result in experiment [1], in experiment [2], in experiment [4], in experiment [5], in experiment [6] and in experiment [7] was “inactive” each time. For the same compound, in experiment [8], the Potency result is “inactive”.

Consider `O=C(O)COc1nc(Cl)c(Cl)cc1Cl`, for which the Potency entry in experiment [1], in experiment [2], in experiment [4], in experiment [5], in experiment [6] and in experiment [7] was “inactive” in each case. Moreover, in experiment [8], the Potency entry is “inactive”.

`COc1ccc(OC)c(C=O)c1`: the Potency result in experiment [1], in experiment [2], in experiment [4], in experiment [5], in experiment [6] and in experiment [7] was “inactive” throughout.

Consider `CC(C)[C@H](C(=O)OC(C#N)c1cccc(Oc2ccccc2)c1)c1ccc(OC(F)F)cc1` (stereo not given in full), for which the Potency entry in experiment [1], in experiment [2], in experiment [4], in experiment [5], in experiment [6] and in experiment [7] was “inactive” each time. Also, the Potency entry in experiment [8] is “inactive”.

In the case of `NC(=O)c1ccc(N)nc1`, the Potency result in experiment [1], in experiment [2], in experiment [4], in experiment [5], in experiment [6] and in experiment [7] was “inactive” throughout.

Turning to `CC(C)(COCC1CO1)COCC1CO1` (stereo not given), the Potency entry in experiment [1], in experiment [2], in experiment [4], in experiment [5], in experiment [6] and in experiment [7] was “inactive” in each case. Besides, the Potency entry in experiment [8] is “inactive”.

Consider `Oc1cccc(-c2ccccc2)c1`, for which the Potency entry in experiment [1], in experiment [2], in experiment [4], in experiment [5], in experiment [6] and in experiment [7] was “inactive” in each case. In addition, the Potency entry in experiment [8] was “inactive”.

For the compound `c1cc[c]([Sb]([c]2ccccc2)[c]2ccccc2)cc1`, the Potency result in experiment [1], in experiment [2], in experiment [4], in experiment [5], in experiment [6] and in experiment [7] was “inactive” throughout. The Potency entry in experiment [8] is “inactive”.

On to `c1ccc(OCC2CO2)cc1` (stereo not given), for which the Potency result in experiment [1], in experiment [2], in experiment [4], in experiment [5], in experiment [6] and in experiment [7] was “inactive” each time. Also, in experiment [8], the Potency entry was “inactive”.

As for `Brc1c(Br)c(Br)c(Oc2c(Br)c(Br)c(Br)c(Br)c2Br)c(Br)c1Br`, the activity change, negative = cytotoxicity is 5.06% [at 19 µM] in experiment [1] and 2.12% [at 19 µM] in experiment [5]. Besides, the viability change, negative = cytotoxic in experiment [2] is -0.43% [at 19 µM]; in experiment [6] it was -1.06% [at 19 µM]; in experiment [7], 4.4% [at 19 µM]. Also, in experiment [4], the activity change, negative = inhibition was -0.806% [at 19 µM]. In experiment [8], the activity change is 0.699% [at 18.9 µM, active compounds read high].

In the case of `CC(C)[C@H](C(=O)O[C@H](C#N)c1cccc(Oc2ccccc2)c1)c1ccc(Cl)cc1`, the Potency result in experiment [1], in experiment [2], in experiment [4], in experiment [5], in experiment [6] and in experiment [7] was “inactive” each time.

For the compound `COC[C@H](C)N(C(=O)CCl)c1c(C)csc1C`, the Potency result in experiment [1], in experiment [2], in experiment [4], in experiment [5], in experiment [6] and in experiment [7] was “inactive” in each case. Besides, the Potency entry in experiment [8] was “inactive”.

With `C=CCOC(N)=O`, the Potency result in experiment [1], in experiment [2], in experiment [4], in experiment [5], in experiment [6] and in experiment [7] was “inactive” throughout. Moreover, the Potency result in experiment [8] was “inactive”.

Regarding `CC(C)CC(C)(c1ccc(O)cc1)c1ccc(O)cc1`, the Potency entry in experiment [1], in experiment [2], in experiment [4], in experiment [5] and in experiment [8] was “inactive” in each case. In addition, the Potency in experiment [6] was 54.6 µM (active); in experiment [7], 61.3 µM (active).

Consider `CCOc1cc(C(C)(C)C)ccc1C1COC(c2c(F)cccc2F)=N1` (stereo not given), for which the Potency entry in experiment [1], in experiment [2], in experiment [4], in experiment [5], in experiment [6] and in experiment [7] was “inactive” in each case. Moreover, the Potency result in experiment [8] was “inactive”.

On to `CC(C)CCCCCCCOP(=O)(Oc1ccccc1)Oc1ccccc1`, for which the Potency entry in experiment [1], in experiment [2], in experiment [4], in experiment [5], in experiment [6] and in experiment [7] was “inactive” in each case. Further, in experiment [8], the Potency result is “inactive”.

Regarding `CC(C)CC(C)N` (stereo not given), the Potency entry in experiment [1], in experiment [2], in experiment [4], in experiment [5], in experiment [6] and in experiment [7] was “inactive” throughout.

As for `Clc1ccc(C(Cl)(Cl)Cl)c(Cl)c1`, the Potency result in experiment [1], in experiment [2], in experiment [4], in experiment [5], in experiment [6] and in experiment [7] was “inactive” each time. For the same compound, the Potency entry in experiment [8] was “inactive”.

With `CCS(=O)(=O)c1cccnc1S(=O)(=O)NC(=O)Nc1nc(OC)cc(OC)n1`, the Potency result in experiment [1], in experiment [2], in experiment [4], in experiment [5], in experiment [6] and in experiment [7] was “inactive” each time. The Potency result in experiment [8] is “inactive”.

As to `CC(=O)c1cc(C(C)(C)C)cc2c1CCC2(C)C`, the Potency result in experiment [1], in experiment [2], in experiment [4], in experiment [5], in experiment [6] and in experiment [7] was “inactive” throughout. Besides, in experiment [8], the Potency result is “inactive”.

Consider `N#Cc1ccccc1Cl`, for which the Potency result in experiment [1], in experiment [2], in experiment [4], in experiment [5], in experiment [6] and in experiment [7] was “inactive” each time. Further, the Potency result in experiment [8] was “inactive”.

Consider `CC(Cc1ccc(C(C)(C)C)cc1)CN1C[C@@H](C)O[C@@H](C)C1` (stereo not given in full), for which the Potency entry in experiment [1], in experiment [2], in experiment [4], in experiment [5], in experiment [6] and in experiment [7] was “inactive” each time. Also, in experiment [8], the Potency entry is “inactive”.

As to `OC(Cc1ccccc1Cl)(Cn1cncn1)C1(Cl)CC1` (stereo not given), the Potency entry in experiment [1], in experiment [2], in experiment [4], in experiment [5], in experiment [6] and in experiment [7] was “inactive” each time.

With `Oc1ccc(C(c2ccc(O)cc2)(C(F)(F)F)C(F)(F)F)cc1`, the Potency result in experiment [1], in experiment [2], in experiment [4], in experiment [5], in experiment [6] and in experiment [7] was “inactive” each time. The Potency entry in experiment [8] is “inactive”.
